Source: PubChem
ROMK primary: modulates human ROMK potassium channel activity | P48048 | 130,000 tested, 2% active | AID 1918 | Tet-inducible ROMK, thallium flux fluorescence; actives lie on both sides | B-score at 10 µM;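 active = signal ratio slope over the read window, or its plate-corrected B-score, at least 3 SD from the plate mean, either direction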;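 note: B-score of the F/F0 ratio slope over 7 to 12 s after thallium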
Target sequence (P48048 whole entry, looked up): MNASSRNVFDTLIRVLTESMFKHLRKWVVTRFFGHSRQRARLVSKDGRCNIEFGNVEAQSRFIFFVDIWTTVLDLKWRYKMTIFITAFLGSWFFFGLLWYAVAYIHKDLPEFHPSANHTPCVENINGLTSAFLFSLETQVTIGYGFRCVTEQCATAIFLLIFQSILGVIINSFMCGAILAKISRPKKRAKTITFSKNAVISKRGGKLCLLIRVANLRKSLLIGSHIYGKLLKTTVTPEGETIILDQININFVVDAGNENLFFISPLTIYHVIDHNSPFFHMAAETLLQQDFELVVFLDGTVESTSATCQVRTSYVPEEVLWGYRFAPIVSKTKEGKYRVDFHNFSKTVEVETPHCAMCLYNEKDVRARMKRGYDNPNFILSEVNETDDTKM
HSV augment: HSV replication enhancement; 220,000 tested, 0.005% active; maximum fold increase; HSV replication augmentation in cells, fold increase; in the data active = maximum fold increase above about 1.5; inconclusive = no clear call, values can overlap the other calls; tested in PC3 cells
Arbovirus anti: antivirals against arbovirus infection | arbovirus infection cell-based antiviral screen | inhibition, % at 10 µM | 200,000 tested, 0.37% active | AID 1251; in the data active = inhibition above about 30%
Measles CPE: protection of cells from measles virus. Measles virus-infected cells, CPE protection, absorbance. protection (pct of control), % at 4 µM. 140,000 tested, 1.5% active; in the data active = protection mostly above about 24%, no sharp cut-off; inactive = mostly below about 26%
Cl transport mod: modulates chloride dependent transport by human KCC2; Q9H2X9; KCC2 cells, thallium flux FluoZin-2 fluorescence; B-score of Tl+ flux slope (higher = more flux/activation; lower = inhibition) at 10 µM; 190,000 tested, 2.2% active; AID 1456;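 active = thallium flux slope and its plate-corrected score both differing from the plate sample mean at a set confidence after two filtering rounds, in either direction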;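 note: slope of fluorescence scaled to starting intensity during 10 to 20 s after thallium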
KCC2 sec1: KCC2 (human) modulation, secondary assay; shares compounds with Cl transport mod; HEK293-KCC2, thallium flux, FluoZin2 fluorescence; active compounds read high; normalised thallium flux (F/F0 slope) at 10 µM; 3,700 tested, 15% active; AID 1713;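 active = thallium flux slope above the same plate's solvent-only control mean plus 3 SD; inconclusive = the two replicate wells disagree; inactive = no significant difference from solvent-only control wells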
KCC2 bumet counter: thallium flux persisting under bumetanide in KCC2 cells, counter-screen secondary assay; AID 1714; 3,700 tested, 49% active; normalized thallium flux at 10 µM; shares compounds with Cl transport mod; HEK293-KCC2 + bumetanide/ouabain, thallium flux FluoZin2; active compounds read high;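 active = thallium entry rate above the same plate's blocked-transporter control wells by more than 3 SD; inconclusive = the two repeat wells disagree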;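 note: raw slope of fluorescence over initial fluorescence between 10 and 20 s after thallium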
KCC2 secondary2: KCC2 (human) modulation, second secondary assay; HEK293-KCC2, thallium flux FluoZin2 fluorescence; actives lie on both sides; F/F0 rise rate, 10–20 s post-thallium; 3,700 tested, 23% active; shares compounds with Cl transport mod; AID 1715; normalized thallium flux at 10 µM;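 active = thallium flux slope more than 3 SD above or below the plate's solvent-only control mean, mostly below; inconclusive = the two repeat wells disagreed; inactive = no significant shift from solvent-only controls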
HEK293 Tl flux: acts in parental HEK cells, KCC2 counter-screen | shares compounds with Cl transport mod | HEK293 parental cells, thallium flux FluoZin2, ouabain; baseline-ratio fluorescence slope, 10–20 s after thallium | thallium flux rate (normalised fluorescence) at 10 µM | 3,700 tested, 46% active | AID 1716;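 active = thallium flux rate significantly above the same plate's solvent-only control wells, beyond their mean plus 3 SD; inconclusive = the two replicate wells gave conflicting results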
KCC2 ouabain: KCC2 (human) modulation, ouabain retest | shares compounds with Cl transport mod | HEK293-KCC2, thallium flux FluoZin2 fluorescence; bidirectional: low = inhibitor, high = activator | raw Tl+ flux slope (below DMSO = inhibition, above = activation) at 10 µM | 3,700 tested, 48% active | AID 1717;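 active = thallium flux slope beyond 3 SD from same-plate DMSO control mean in most replicates, usually higher, sometimes lower; inconclusive = repeat tests gave conflicting results; inactive = no significant difference from controls in most replicates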;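 note: slope of initial-normalized fluorescence between seconds 10 and 20 after thallium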
HEK counter2: parental HEK flux effect, counter-screen 2. shares compounds with Cl transport mod. HEK293 parental, thallium flux FluoZin-2 fluorescence slope. thallium flux slope at 10 µM. 3,700 tested, 33% active;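 active = thallium flux slope above the same plate's solvent-control mean plus 3 SD in both duplicate wells; inconclusive = duplicate wells that disagreed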;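 note: run without ouabain in cells lacking the KCC2 cotransporter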
Each line names hits and unclear results; the compound was inactive in the other large screens (follow-up assays come after a bar, where shown). Compounds with a hit are over-represented: about 4% of the library has one in this group of screens.

COc1ccc(CN2CCN(C(=O)Cc3ccccc3)CC2)c(OC)c1	none
C=CCOc1ccc(CC2C(=O)N(C)C(=O)N(C)C2=O)cc1	none
CC(C)N1C(=O)/C(=C/C=C/c2ccco2)C(=O)N(Cc2ccco2)C1=O	Measles CPE 25.9 (no result: ROMK primary)
C=C1[C@H]2C[C@H]3[C@H]4N5C[C@]6(C)CCC[C@]47[C@H]([C@H]2O)[C@]3(C[C@]5(O)[C@H]67)[C@@H]1O	none (no result: ROMK primary, Arbovirus anti, Measles CPE, Cl transport mod)
CCOP(=O)(Cc1cc(C(=O)CC)c(C)o1)OCC	none (no result: ROMK primary, Arbovirus anti, Measles CPE)
O=C(Cc1ccc(Br)cc1)N1CCN(Cc2ccccc2)CC1	Measles CPE 85.6 (no result: ROMK primary, Cl transport mod)
CCC(=NCC1CCCO1)c1c(O)n(-c2ccc(OC)cc2)c(=O)[nH]c1=O (stereo not drawn)	none (no result: ROMK primary, Arbovirus anti, Measles CPE)
O=c1[nH]c(=O)n(Cc2ccc(F)cc2)c(O)c1C=NCCN1CCCCC1	none
CCN(CC)c1ccc(C=C2C(=O)N(C)C(=S)N(C)C2=O)o1	HSV augment inconclusive
CN1C(=O)C(=Cc2ccc(N3CCCCC3)o2)C(=O)N(C)C1=S	ROMK primary -4.87, HSV augment inconclusive (no result: Cl transport mod)
O=C1NC(=O)N(c2ccc3c(c2)OCO3)C(=O)/C1=C/c1ccc(N2CCCCC2)o1	ROMK primary -3.64, HSV augment inconclusive (no result: Cl transport mod)
CN(C)C(=O)Oc1cccc(-c2cn3cc(Cl)ccc3n2)c1	Measles CPE 44.9
O=c1[nH]c(O)c(N=Nc2ccc([N+](=O)[O-])cc2)c(=O)[nH]1	none (no result: Measles CPE)
O=[N+]([O-])c1ccc(C2C3C(c4ccccc4)=NC4(CCCC4)N32)cc1 (stereo not drawn)	none
CCN1C(=O)/C(=C/c2ccc(N(CC)CC)cc2OC)C(=O)NC1=S	none (no result: Measles CPE)
CCCC(C)C1(CC)C(=O)NC(=Nc2ccc(F)cc2)NC1=O (stereo not drawn)	Measles CPE 37.5 (no result: ROMK primary, Cl transport mod)
Nc1nonc1-n1nnc(C(=O)N/N=C/c2ccc(OCc3ccc(F)cc3)cc2)c1COc1ccccc1	none (no result: ROMK primary, Arbovirus anti, Measles CPE)
CCCCCSc1cc(OC)c(CCNC)cc1OC	ROMK primary -3.57
O=C1NC(=O)N(c2ccc3c(c2)OCO3)C(=O)/C1=C\c1ccc(-c2ccccc2C(=O)O)o1	none (no result: ROMK primary, Arbovirus anti, Measles CPE, Cl transport mod)
COc1ccc(Cn2c(O)c(C=NCCN3CCOCC3)c(=O)[nH]c2=O)cc1	Cl transport mod 9.08
CCN1C[C@]2(CO)CC[C@H](OC)[C@@]34C5C[C@H]6[C@H](OC)C5[C@](O)(C[C@H]6OC)[C@@](O)(C(OC)C23)[C@@H]14 (stereo partly drawn)	none (no result: ROMK primary, Arbovirus anti, Measles CPE, Cl transport mod)
COc1ccc(CN2CCN(Cc3ccccc3)CC2)c(OC)c1	Cl transport mod 5.37 | KCC2 sec1 inactive | KCC2 bumet counter inactive | KCC2 secondary2 inactive | HEK293 Tl flux inactive | KCC2 ouabain inactive | HEK counter2 inactive
Cc1ccc(-n2c(/C=C/c3ccc4c(c3)OCO4)nc3ccccc3c2=O)cc1	Measles CPE 26.1
Cc1ccc(CC2C(=O)N(C)C(=O)N(C)C2=O)s1	Arbovirus anti 81.5 (no result: ROMK primary)
CCOC(=O)C1=C(NC(=S)NC(=O)c2ccccc2)c2ccccc2CC12CCCC2	Measles CPE 61.8
Oc1ccc(C2=CCNCC2)cc1O	none (no result: ROMK primary, Arbovirus anti, Measles CPE, Cl transport mod)
